From the supplement of paper PMC3545927
The other results are listed elsewhere or left out. The hit rate among all sequences tested is not known here.

Target: furin, P09958
Assay: furin cleavage Z-score vs untreated control; higher = more cleavage, active = 3.5 or more, inactive = 1 or less, 8 variable residues between constant flanks
How it was run: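 In 50 mM HEPES pH 7.5 with CaCl2 and NaCl, purified furin was incubated with bead-anchored 8-mer peptide–cDNA fusions at 1:10 enzyme:substrate in 0.01 ml. Incubation times were 7.5, 15 and 30 min. DNA set free by cleavage was adapter-tagged by PCR and sequenced, with read counts taken as abundance. Log counts relative to furin-free reactions, after lowess adjustment and median absolute deviation scaling, form the cleavage Z-score.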

Sequence of furin, P09958 (P09958 whole entry): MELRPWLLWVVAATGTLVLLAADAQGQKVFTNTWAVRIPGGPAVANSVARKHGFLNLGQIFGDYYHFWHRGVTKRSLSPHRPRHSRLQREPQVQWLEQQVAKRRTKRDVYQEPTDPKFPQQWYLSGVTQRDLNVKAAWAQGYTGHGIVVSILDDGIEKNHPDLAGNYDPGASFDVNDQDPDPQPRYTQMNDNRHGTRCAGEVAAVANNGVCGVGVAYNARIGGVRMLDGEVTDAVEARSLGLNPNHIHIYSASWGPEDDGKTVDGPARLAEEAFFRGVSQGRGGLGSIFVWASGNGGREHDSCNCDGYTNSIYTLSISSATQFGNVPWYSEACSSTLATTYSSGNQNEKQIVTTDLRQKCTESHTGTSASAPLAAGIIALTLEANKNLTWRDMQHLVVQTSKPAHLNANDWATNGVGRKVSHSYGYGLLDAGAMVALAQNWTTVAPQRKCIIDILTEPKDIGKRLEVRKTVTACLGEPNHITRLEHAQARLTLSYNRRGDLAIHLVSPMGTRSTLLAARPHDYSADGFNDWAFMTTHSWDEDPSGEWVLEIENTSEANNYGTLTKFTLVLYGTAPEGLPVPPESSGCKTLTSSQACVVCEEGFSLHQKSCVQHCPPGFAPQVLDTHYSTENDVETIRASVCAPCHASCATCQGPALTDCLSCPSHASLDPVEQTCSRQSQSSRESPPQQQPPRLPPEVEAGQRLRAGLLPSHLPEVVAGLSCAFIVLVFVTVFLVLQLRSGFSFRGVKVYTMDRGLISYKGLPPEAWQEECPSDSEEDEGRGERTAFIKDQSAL

Sequence	furin cleavage Z-score (7.5 min)	furin cleavage Z-score (15 min)	furin cleavage Z-score (30 min)
CANTCVTQTVAGNASASA [HC888]	-0.737 (inactive)	-1.07 (inactive)	-1.56 (inactive)
CAIASLMAFTAGNASASA [HC1054]	-0.654 (inactive)	-1.12 (inactive)	0.0832 (inactive)
CARTKRDYDFAGNASASA [FS-2313]	5.48 (active)	7.94 (active)	9.08 (active)
CARTKRLTAQAGNASASA [FS-2314]	-0.31 (inactive)	0.417 (inactive)	1.3
CARTKRSAFFAGNASASA [FS-2190]	7.39 (active)	8.86 (active)	9.07 (active)
CARTKKAKMKAGNASASA [FS-2823]	-1.45 (inactive)	-0.415 (inactive)	-0.644 (inactive)
CARDDRSTSFAGNASASA [FS-1689]	1.2	-0.677 (inactive)	2.85
CARTKRYFAKAGNASASA [FS-1976]	0.407 (inactive)	1.7	4.11 (active)
CARTKRLAIFAGNASASA [FS-3107]	3.35	5.86 (active)	5.79 (active)
CAGLKRGGAKAGNASASA [DV6]	0.716 (inactive)	0.513 (inactive)	-0.692 (inactive)
CAEVVTHTWVAGNASASA [HC149]	-0.408 (inactive)	-0.439 (inactive)	0.597 (inactive)
CALAYGLRSKAGNASASA [TR9]	-0.353 (inactive)	0.335 (inactive)	-1.59 (inactive)
